The results in this text go back to PubChem BioAssay (Tox21).

Results filed as inconclusive are left out. Activity calls are given as the source filed them. Calls follow the shape of the dose curve; as a rule, active = well fitted inhibition curve with a large enough effect in the repeat runs; inconclusive = weak or mixed curves; inactive = no such curve, though single readings can be large or run the other way.
% is scaled to controls: 0 for no effect and ±100 for the full control effect; potency is read from the fitted curve at half-maximal effect.

Cytochrome P450 3A4 (Homo sapiens), sequence (P08684 whole entry, looked up): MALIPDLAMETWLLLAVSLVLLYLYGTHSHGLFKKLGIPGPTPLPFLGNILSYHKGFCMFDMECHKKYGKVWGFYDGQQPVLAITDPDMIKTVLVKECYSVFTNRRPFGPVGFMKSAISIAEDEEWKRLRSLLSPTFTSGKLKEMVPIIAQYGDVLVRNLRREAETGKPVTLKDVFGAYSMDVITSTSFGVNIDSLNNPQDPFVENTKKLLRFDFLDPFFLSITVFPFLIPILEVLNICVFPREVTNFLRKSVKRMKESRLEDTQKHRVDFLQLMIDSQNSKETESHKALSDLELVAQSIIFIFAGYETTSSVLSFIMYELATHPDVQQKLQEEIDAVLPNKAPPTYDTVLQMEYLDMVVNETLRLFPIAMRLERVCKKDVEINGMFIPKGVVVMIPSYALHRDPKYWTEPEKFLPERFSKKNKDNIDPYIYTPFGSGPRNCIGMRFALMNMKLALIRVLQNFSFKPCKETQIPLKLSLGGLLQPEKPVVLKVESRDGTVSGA

This experiment concerns the target Cytochrome P450 3A4 (Homo sapiens) (UniProt P08684). Briefly: Cytochrome P450 Family 3 Subfamily A Member 4 (CYP3A4) small molecule antagonists: luciferase reporter qHTS assay (AID 1671201). Also: nearly all actives have a fitted effect of over 50% in size. The note with it: P450-Glo CYP3A4 enzyme, luciferin luminescence, 1 h; series mostly up to 115 µM; activity change, negative = inhibition: at the top concentration. The text has this: National Center for Advancing Translational Sciences [NCATS]
U.S. Environmental Protection Agency [EPA]
National Institutes of Environmental Health Sciences [NIEHS]
National Toxicology Program [NTP]
U.S. Food and Drug Administration [FDA]
Cytochrome P450 (CYP) enzymes are membrane-bound hemeproteins that play a key role in metabolism of drugs and xenobiotics. Evaluation of the effect of chemicals on CYP isozymes is useful to minimize the adverse drug reactions and toxicities in drug development process. Tox21 chemicals were tested for their effect on CYP enzyme activities by using P450-Glo (TM) screening systems (Promega Corporation, Madison, WI). These systems provide a luminescent method containing proluciferin substrates and are converted to luciferin products by CYP isozymes. The luciferin products formed are detected with a luciferin detection reagent, and the amount of light produced is proportional to CYP activity. P450-Glo (TM) CYP3A4 screening system (Catalog. No. V9910) was used to detect the compounds that interfere in CYP3A4 activity. The positive control compound used for CYP3A4 assay is ketoconazole (Sigma-Aldrich, St. Louis, MO).
Tox21 Assay Protocol Summary:
Two ul of enzyme-substrate mix was dispensed into medium binding white/solid 1536-well plates (Greiner Bio-One North America Inc., Monroe, NC) using a BioRaptr Flying Reagent Dispenser (FRD, Beckman Coulter, Brea, CA). Compounds dissolved in DMSO and positive control (ketoconazole) were transferred to the assay plates at 23 nl using a Pintool station (Wako, San Diego, CA). The assay plates were incubated at room temperature for 10 min. Then 2 ul of NADPH regeneration solution was added to each well of the assay plates using an FRD and incubated at room temperature for 1 h. The reaction was stopped by adding 4 ul of detection reagent using an FRD and after 20 min incubation at room temperature the luminescence signal was measured using a ViewLux plate reader (Perkin Elmer, Shelton, CT). Data were expressed as relative luminescence units.
On the technique in general: In a reporter assay the amount or activity of a reporter protein is the signal.
As for `CCOC(=O)COc1ccc2c(c1)CC(NCC(O)c1cccc(Cl)c1)CC2` (stereo not given), the “activity change, negative = inhibition” value was 0.57% (inactive).

`C[C@]12C(=O)OC(=O)[C@H]1[C@H]1C=C[C@@H]2C1`: the “activity change, negative = inhibition” value is 11.7% (inactive).

Regarding `CCN(O)CC`, the “activity change, negative = inhibition” value was -16.8% (inactive).

For `N#CSCC(=O)O`, the “activity change, negative = inhibition” value was 0.335% [at 52.9 µM] (inactive).

With `CCC/C=C/CO`, the “activity change, negative = inhibition” value was 6.93% (inactive).

Take `CC1=C(CC(=O)O)c2cc(F)ccc2/C1=C\c1ccc(S(C)(=O)=O)cc1`: the “activity change, negative = inhibition” value was -19.6% [at 52.9 µM] (inactive).

On to `Cc1ccc(C=O)s1`, for which the “activity change, negative = inhibition” value was 9.39% (inactive).

For `CCCCC1CCC(=O)O1` (stereo not given), the “activity change, negative = inhibition” value is 8.9% (inactive).

With `O=C(C(Cl)Cl)N1CCOC12CCCCC2`, the “activity change, negative = inhibition” value was -5.65% (inactive).

Consider `Cc1c(C(=O)NCCO)[n+](=O)c2ccccc2n1[O-]`, for which the “activity change, negative = inhibition” value was 1.53% [at 52.9 µM] (inactive).

Consider `CN1CCN(N)CC1`, for which the “activity change, negative = inhibition” value was 1.09% [at 52.9 µM] (inactive).

With `C=CCCCCCCCCO`, the “activity change, negative = inhibition” value is -24.9% (inactive).

For `CCCCCCOc1ccc(N)cc1`, the Potency was 35.6 µM (active).

For the compound `COC(=O)c1ccc2cc(C(=O)OC)ccc2c1`, the activity change, negative = inhibition was 16.2% [at 23.6 µM] (inactive).

Consider `C=C(C)C(=O)OCCOP(=O)(O)O`, for which the “activity change, negative = inhibition” value is 8.32% (inactive).

For `Cc1c(N)cccc1N`, the Potency is 6.47 µM (active).

As for `CCN(CCCc1ccccc1)CCCc1ccccc1`, the “activity change, negative = inhibition” value was 67.7% [at 52.9 µM] (inactive).

With `CCN(CC)CCOc1ccc(Cc2ccccc2)cc1`, the “activity change, negative = inhibition” value is 42.1% [at 52.9 µM] (inactive).

With `C[C@]12CCC(=O)C=C1CC[C@@H]1[C@@H]2CC[C@@]2(C)[C@H]1CC[C@]2(O)C(=O)CO`, the “activity change, negative = inhibition” value was 34.3% [at 52.9 µM] (inactive).

Take `OCc1c2ccccc2cc2ccccc12`: the Potency is 25.3 µM (active).

Turning to `C=Cc1ccccc1`, the “activity change, negative = inhibition” value was 2.27% (inactive).

`CCC(=O)Nc1ccc(O)cc1`: the “activity change, negative = inhibition” value was 18.3% [at 52.9 µM] (inactive).

For `CCCN(CCC)C(=O)C(CCC(=O)O)NC(=O)c1ccccc1` (stereo not given), the “activity change, negative = inhibition” value was -1.25% [at 52.9 µM] (inactive).

On to `O=[N+]([O-])c1nccn1CO[C@@H](CO)[C@H](O)CO`, for which the “activity change, negative = inhibition” value is 2.83% [at 52.9 µM] (inactive).

In the case of `CCCCCCCCCCCCCCCCOP(=O)([O-])OCC[N+](C)(C)C`, the “activity change, negative = inhibition” value is 1.13% [at 52.9 µM] (inactive).

Turning to `O=Cc1ccc(F)c(Br)c1`, the “activity change, negative = inhibition” value is 13.1% (inactive).

For `CCc1cc(Cl)c(OC)c(C(=O)NC[C@@H]2CCCN2CC)c1O`, the “activity change, negative = inhibition” value was -1.46% [at 52.9 µM] (inactive).

Consider `CCCC(CCC)(C(=O)OCC)C(=O)OCC`, for which the “activity change, negative = inhibition” value is 7.29% [at 52.9 µM] (inactive).

Regarding `Cc1cc2c(s1)Nc1ccccc1N=C2N1CCN(C)CC1`, the “activity change, negative = inhibition” value was -0.253% [at 52.9 µM] (inactive).

For `CCCCCCn1c(=O)c2c(ncn2C)n(C)c1=O`, the “activity change, negative = inhibition” value is -0.37% [at 52.9 µM] (inactive).

For the compound `CC(C)Nc1nc(N)nc(Cl)n1`, the “activity change, negative = inhibition” value was 0.68% (inactive).

For `C[C@@H]1CN(c2c(F)c(F)c3c(=O)c(C(=O)O)cn(C4CC4)c3c2F)C[C@H](C)N1`, the activity change, negative = inhibition was 9.32% [at 23.6 µM] (inactive).

Take `NCCC(O)(P(=O)(O)O)P(=O)(O)O`: the “activity change, negative = inhibition” value is 11.4% [at 52.9 µM] (inactive).

For the compound `O=C(O)C(=O)Cc1c[nH]c2ccccc12`, the “activity change, negative = inhibition” value is 0.754% (inactive).

As for `COC(=O)/C=C(/C)N`, the “activity change, negative = inhibition” value was -19.9% [at 52.9 µM] (inactive).

In the case of `CCOC(=O)C1CC(=O)C(=C(O)C2CC2)C(=O)C1` (stereo not given), the “activity change, negative = inhibition” value is 5.48% (inactive).

As for `O=c1oc2c(O)c(O)cc3c(=O)oc4c(O)c(O)cc1c4c23`, the activity change, negative = inhibition is 6.71% [at 23.6 µM] (inactive).

As to `Cc1ncc(CO)c(CN)c1O`, the “activity change, negative = inhibition” value was 3.77% [at 52.9 µM] (inactive).

As to `CC(C)(C)c1ccc(OC(=O)c2ccccc2O)cc1`, the “activity change, negative = inhibition” value was 1.62% (inactive).

Consider `O=Cc1ccc(O)c(O)c1O`, for which the “activity change, negative = inhibition” value is -19.1% [at 52.9 µM] (inactive).
